# High-throughput results: PubChem BioAssay, several laboratories
# Compounds with a hit are over-represented: about 5.9% of the library has one in this group of screens.
# PRMT1 FP inh: PRMT1 methyltransferase inhibitors, primary screen, biochemical, fluorescence polarization | recombinant PRMT1, activity-based probe fluorescence polarization | 370,000 compounds, 1.3% hits | inhibition, % at 2.79 µM | AID 652257, 2013 | Protein arginine N-methyltransferase 1 (Homo sapiens), Q99873;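 active = inhibition above about 21% made by adding two undisclosed values, limit read from the data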
# Target sequence (Q99873 whole entry, looked up): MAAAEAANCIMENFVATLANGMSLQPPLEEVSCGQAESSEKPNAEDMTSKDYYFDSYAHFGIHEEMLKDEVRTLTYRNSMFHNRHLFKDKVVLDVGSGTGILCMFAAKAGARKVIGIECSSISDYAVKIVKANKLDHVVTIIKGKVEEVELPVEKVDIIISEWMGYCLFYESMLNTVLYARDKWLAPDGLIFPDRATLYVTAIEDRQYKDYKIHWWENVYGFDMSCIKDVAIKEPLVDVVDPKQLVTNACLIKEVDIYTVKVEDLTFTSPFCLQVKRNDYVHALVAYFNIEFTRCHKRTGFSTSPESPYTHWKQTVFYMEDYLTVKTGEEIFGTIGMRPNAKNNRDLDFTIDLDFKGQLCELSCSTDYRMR
# LANA-H2B inh: blockers of LANA interaction with H2A/H2B – biochemical, FP readout, HTS, primary screen; Protein LANA1 (Human herpesvirus 8 type P (isolate GK18)), Q9QR71; cell-free LANA-H2A/H2B peptide, fluorescence polarization; inhibition, % (test concentration not listed); 320,000 compounds, 0.6% hits; AID 2629, 2010; in the data active = inhibition mostly above about 10%, no sharp cut-off; inactive = mostly below about 6.7%
# Rtt109 HAT inh: inhibitors of C. albicans Rtt109/Vps75 HAT, primary screen, biochemical, ThioGlo CoA-SH fluorescence, plate reader. purified Rtt109/Vps75, 4 h. 330,000 compounds, 0.16% hits. inhibition, % at 34.9 µM. Histone acetyltransferase RTT109 (Candida albicans (strain SC5314 / ATCC MYA-2876)), …;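 active = inhibition of at least 50% in every replicate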
# ABHD5 PLIN5 PPI: ABHD5-PLIN5 interaction inhibitors, primary screen, cell lysate, split luciferase complementation, luminescence | Perilipin-5 (Homo sapiens) + 1-acylglycerol-3-phosphate O-acyltransferase ABHD5 (Homo … | Split G. princeps luciferase complementation, 4 h | inhibition, % at 4 µM | 360,000 compounds, 0.78% hits;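 active = inhibition above the mean inhibition across every tested compound plus 3 SD, cut at about 22% in these data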
# ALR inh: inhibitors of human ALR sulfhydryl oxidase, primary screen, biochemical, H2O2 detection, HRP-luminol luminescence, single point; purified ALR, DTT oxidation; inhibition, % (no concentration beside the values); 290,000 compounds, 3.8% hits; AID 485317, 2010; FAD-linked sulfhydryl oxidase ALR (Homo sapiens), P55789;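 active = mean replicate inhibition above about 79%, with every replicate also reaching it, limit read from the data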
# Target sequence (P55789 whole entry, looked up): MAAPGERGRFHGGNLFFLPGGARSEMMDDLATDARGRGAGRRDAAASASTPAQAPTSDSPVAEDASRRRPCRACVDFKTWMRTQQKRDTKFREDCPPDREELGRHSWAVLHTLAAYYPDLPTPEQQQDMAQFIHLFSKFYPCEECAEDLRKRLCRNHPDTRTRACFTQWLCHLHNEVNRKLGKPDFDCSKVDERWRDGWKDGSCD
# rCAG RNA binder: binders of r(CAG) RNA repeats, primary screen, biochemical, fluorescence; AID 651821, 2012; 370,000 compounds, 1.3% hits; r(CAG) RNA repeat, TO-PRO-1 dye displacement fluorescence; inhibition, % at 3 µM;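 active = inhibition above the plate cutoff, the mean of all test compounds on that plate plus 3 SD, cut at about 35% in these data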;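 note: higher means more dye released from RNA so lower well fluorescence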
# PRMT1 inh conf: PRMT1 methyltransferase inhibitors, confirmation, biochemical, fluorescence polarization, triplicate; shares compounds with PRMT1 FP inh; recombinant His-PRMT1, activity-based probe fluorescence polarization; inhibition, % at 2.79 µM; 3,300 compounds, 42% hits; AID 687036, 2013;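 active = mean inhibition across replicates above the hit cutoff derived for the earlier primary screen, cut at about 22% in these data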
# Hits are given with their value; - = inactive; ? = inconclusive; . = no result given.
SMILES,PRMT1 FP inh,LANA-H2B inh,Rtt109 HAT inh,ABHD5 PLIN5 PPI,ALR inh,rCAG RNA binder,PRMT1 inh conf
COc1ccccc1CCn1cnc(-c2ccccc2OC)c1CC(C)C,-,.,.,.,.,-,.
O=C(Nc1ccc(N2CCOCC2)cc1)C1CCCN(S(=O)(=O)c2ccccc2)C1 (stereo not drawn),-,-,.,-,-,-,.
O=C(Nc1ccc2c(c1)OCCO2)NC1(C(F)(F)F)Oc2ccccc2O1,-,-,-,-,-,-,.
C[C@H]1CCC[C@@H](O)CC(=O)c2c(O)cc(O)cc2CC(=O)O1,-,.,.,.,.,-,.
CCCNC(=O)C1(C)CCCN(C(=O)COCc2ccccc2)C1 (stereo not drawn),-,.,.,-,.,-,.
COc1cccc(O[C@H]2C=C[C@@H](c3ccccc3)O[C@@H]2CO)c1,-,.,.,.,.,-,.
O=C(Nc1ccccc1)Nc1c(-c2ccccc2)nc2ncccn12,-,.,.,.,.,-,.
O=C1CC(N2CCCCC2)C(=O)N1c1ccccc1 (stereo not drawn),81.0,-,-,-,-,-,-
O=C(Cn1nc(C(F)F)cc1C(F)F)NNC(=S)Nc1ccc(F)cc1,-,-,-,-,-,-,.
Cc1ccccc1N1C(=O)CC(N2CCC(C(N)=O)CC2)C1=O (stereo not drawn),73,-,-,-,-,-,-
O=C(NCCF)C1Nc2ccc(OC(F)(F)F)cc2C2C=CCC12 (stereo not drawn),29,-,-,-,-,-,-
CN1C2=N[C@@H](c3cccc(C(F)(F)F)c3)CC(=O)N2/C(=C\c2ccccc2)[C@H]1c1ccccc1,55.5,.,.,.,.,.,47.1
CN(C)CCCN(C(=O)c1ccc(S(=O)(=O)N2CCc3ccccc32)cc1)c1nc2c(Cl)cccc2s1,33,-,-,-,-,-,-
COc1ccc(OC)c(NC(=O)CSc2nncc3ccc(OC)c(OC)c23)c1,55,-,-,-,.,-,-
COc1ccc(NC(=O)CSc2nnc(-c3cccnc3)o2)c(OC)c1,28,-,-,-,98,-,36
O=S1(=O)c2ccc(N3CC[C@@H](O)C3)cc2OCCCN1C1CC1,-,.,.,.,.,-,.
Cc1ccccc1C[n+]1cccc2ccccc21,-,-,-,-,.,-,.
Cc1ccc2cc(CN(C(=O)c3ccco3)c3ccccc3)c(=O)[nH]c2c1,53,-,-,-,-,-,-
CC(C)CNC(=O)C1Nc2ccccc2C2C=CCC12 (stereo not drawn),-,-,-,-,-,-,.
Cc1cc(C)c2[nH]c(=O)c(CN(Cc3cccs3)C(=S)NCc3ccco3)cc2c1,35,-,-,-,-,-,-
O=C(NCC(c1ccco1)N1CCc2ccccc21)c1ccccc1Br (stereo not drawn),-,-,-,-,-,-,.
Cc1cc(C)n2c(NC3CCCCC3)c(-c3cccnc3)nc2n1,-,.,.,-,.,-,.
CC(O)C(NS(=O)(=O)c1ccc(Cl)cc1)C(=O)OCCOc1ccc(F)cc1 (stereo not drawn),-,.,.,-,.,-,.
COc1cccc(C2CC(=O)N3CN(c4cccc(Cl)c4C)CSC3=C2C#N)c1OC (stereo not drawn),29,-,-,-,-,-,54
CCOC(=O)CNC(=O)CSc1nc(-c2ccccc2)ns1,43,-,-,-,-,-,-
SMILES,PRMT1 FP inh,LANA-H2B inh,Rtt109 HAT inh,ABHD5 PLIN5 PPI,ALR inh,rCAG RNA binder,PRMT1 inh conf
Cc1ccc(Cn2c(SCCN3CCCCC3)nc3c2c(=O)[nH]c(=O)n3C)cc1,33,-,-,-,-,-,46
On1ccccc1=S,88,-,?,-,92,-,88
COc1cc(/C=C2\C(=O)NN(c3ccc(C)cc3)C2=O)cc([N+](=O)[O-])c1O,30,-,-,-,99,-,-
Cc1ccc(C)n1C(CC(=O)O)c1ccc(C#N)cc1 (stereo not drawn),27,-,-,-,?,-,-
CCOC(=O)C1Nc2ccc(Br)cc2C2C=CCC12 (stereo not drawn),30,-,-,-,.,63,26
Fc1ccccc1/C=N/n1c(COc2ccccc2)n[nH]c1=S,-,-,-,-,.,-,.
CCCn1cc(SCC(=O)NC2CCCC2)c2ccccc21,-,-,-,-,-,-,.
CN(C)CCN(C(=O)c1ccc(S(=O)(=O)N2CCc3ccccc32)cc1)c1nc2ccc(F)cc2s1,50,-,-,-,-,-,-
O=C(NNC(=O)c1ccccc1F)c1ccc(S(=O)(=O)N2CCCCC2)cc1,-,-,-,-,-,-,.
O=C(CN1C(=O)CC(c2ccco2)Sc2ccccc21)Nc1ccccc1F (stereo not drawn),58,-,-,-,-,-,-
O=c1[nH]c(CSc2nc3ccccc3s2)nc2ccccc12,-,-,-,-,-,-,.
CCCCN1C[C@@H]2CSCCS(=O)(=O)N2C1=O,-,.,.,.,.,-,.
COC(=O)[C@]12C[C@H](CC(=O)N3CCCCC3)C(=O)N(Cc3cccc4ccccc34)C1=C[C@H](COCc1ccccc1)O[C@@H]2C,-,.,.,.,.,-,.
CC[n+]1c(C)sc2c(C)cc(C)cc21,46.0,-,114.1,-,-,-,-
Nc1c(C(=O)NC2CCCC2)sc2nc(-c3cccs3)ccc12,53,-,-,-,-,-,-
Cc1ccc(NC(=O)CN(C)C(=O)C(c2ccccc2)c2ccccc2)cc1,-,-,-,-,.,-,.
CSCC(C)N1CCC(n2nccc2NC(=O)CCCc2ccccc2)CC1 (stereo not drawn),30.5,-,-,-,-,-,23.9
CCN(CC)CCn1c2c(c(SCC(=O)Nc3cccc(C(C)=O)c3)nc1=O)CCCC2,-,.,-,-,.,-,.
CCN1C(=O)[C@H]2[C@@H](c3ccc(C)cc3)N3C(=O)N(c4ccccc4)C(=O)[C@@]3(CC)[C@H]2C1=O,-,-,-,-,-,-,.
Cn1nnnc1NCc1ccccc1F,-,-,-,-,-,-,.
COc1ccccc1-c1nnc(SCC#CCOC(=O)c2ccc(F)cc2)o1,-,.,.,.,.,.,.
COC(=O)C1=C(C)NC(=S)NC1c1ccc(-c2ccccc2C(=O)OC)o1 (stereo not drawn),31,-,-,-,-,-,-
Cc1ccc(/C=C2/NC(=O)N(c3ccccc3)C2=O)o1,60,-,-,-,-,-,30
CCOc1ccc(-n2ccnc(SCC(=O)Nc3ccc(OC)cc3OC)c2=O)cc1,27,.,-,-,.,-,27
O=C(NCCCN1CCN(c2ccc(F)cc2)CC1)Nc1ccc(Cl)cc1,-,.,.,.,.,-,.
Cc1ccc(-c2nc3ncccn3c2NC(=O)c2cccc(C)c2)cc1,-,.,.,.,.,-,.
COc1cc(CCN(C(=O)c2cc3ccccc3[nH]2)C(c2ccccn2)c2nc3ccccc3[nH]2)cc(OC)c1 (stereo not drawn),-,.,.,-,.,-,.
